# Experimental data as given in PubChem BioAssay.
# The source made the active and inactive calls.
# Experiments:
# [1] = binders of probe aFSTL3 on microarray, primary screen, stem cell growth factor project, biochemical, small-molecule microarray, fluorescence 635/667 (AID 1064); details: higher = more signal;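 further: measures binding of the biotinylated anti-FSTL3 antibody to printed compounds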
# [2] = binders from COS7 lysate, DM2A8 probe, primary screen, torsin A project, cell lysate, small-molecule microarray, fluorescence 635/667 (AID 1065); details: higher = more signal, COS7 lysate expressing mutant human TOR1A
# [3] = binders of probe aFGF2 on microarray, primary screen, stem cell growth factor project, biochemical, small-molecule microarray, fluorescence 635/667 (AID 1067); details: higher = more signal;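 further: measures binding of biotinylated aFGF2 protein to printed compounds on slides; z-score merges feature fluorescence and signal-to-noise across triplicate slides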
# [4] = binders of probe aFGF10 on microarray, primary screen, stem cell growth factor project, biochemical, small-molecule microarray, fluorescence 635/667 (AID 1071); details: higher = more signal;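 further: score merges 667 nm spot intensity and signal to noise from triplicate slides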
# [5] = molecular target: Neurogenic locus notch homolog protein 2 (Homo sapiens) (UniProt Q04721); assay: Notch2 binders on small-molecule microarrays, primary screen, biochemical, small-molecule microarray, 635 nm fluorescence, stem cell growth factors (AID 1073); details: Notch2 binding, higher = more signal
# Sequence of Neurogenic locus notch homolog protein 2 (Homo sapiens) (Q04721 whole entry, looked up, canonical isoform): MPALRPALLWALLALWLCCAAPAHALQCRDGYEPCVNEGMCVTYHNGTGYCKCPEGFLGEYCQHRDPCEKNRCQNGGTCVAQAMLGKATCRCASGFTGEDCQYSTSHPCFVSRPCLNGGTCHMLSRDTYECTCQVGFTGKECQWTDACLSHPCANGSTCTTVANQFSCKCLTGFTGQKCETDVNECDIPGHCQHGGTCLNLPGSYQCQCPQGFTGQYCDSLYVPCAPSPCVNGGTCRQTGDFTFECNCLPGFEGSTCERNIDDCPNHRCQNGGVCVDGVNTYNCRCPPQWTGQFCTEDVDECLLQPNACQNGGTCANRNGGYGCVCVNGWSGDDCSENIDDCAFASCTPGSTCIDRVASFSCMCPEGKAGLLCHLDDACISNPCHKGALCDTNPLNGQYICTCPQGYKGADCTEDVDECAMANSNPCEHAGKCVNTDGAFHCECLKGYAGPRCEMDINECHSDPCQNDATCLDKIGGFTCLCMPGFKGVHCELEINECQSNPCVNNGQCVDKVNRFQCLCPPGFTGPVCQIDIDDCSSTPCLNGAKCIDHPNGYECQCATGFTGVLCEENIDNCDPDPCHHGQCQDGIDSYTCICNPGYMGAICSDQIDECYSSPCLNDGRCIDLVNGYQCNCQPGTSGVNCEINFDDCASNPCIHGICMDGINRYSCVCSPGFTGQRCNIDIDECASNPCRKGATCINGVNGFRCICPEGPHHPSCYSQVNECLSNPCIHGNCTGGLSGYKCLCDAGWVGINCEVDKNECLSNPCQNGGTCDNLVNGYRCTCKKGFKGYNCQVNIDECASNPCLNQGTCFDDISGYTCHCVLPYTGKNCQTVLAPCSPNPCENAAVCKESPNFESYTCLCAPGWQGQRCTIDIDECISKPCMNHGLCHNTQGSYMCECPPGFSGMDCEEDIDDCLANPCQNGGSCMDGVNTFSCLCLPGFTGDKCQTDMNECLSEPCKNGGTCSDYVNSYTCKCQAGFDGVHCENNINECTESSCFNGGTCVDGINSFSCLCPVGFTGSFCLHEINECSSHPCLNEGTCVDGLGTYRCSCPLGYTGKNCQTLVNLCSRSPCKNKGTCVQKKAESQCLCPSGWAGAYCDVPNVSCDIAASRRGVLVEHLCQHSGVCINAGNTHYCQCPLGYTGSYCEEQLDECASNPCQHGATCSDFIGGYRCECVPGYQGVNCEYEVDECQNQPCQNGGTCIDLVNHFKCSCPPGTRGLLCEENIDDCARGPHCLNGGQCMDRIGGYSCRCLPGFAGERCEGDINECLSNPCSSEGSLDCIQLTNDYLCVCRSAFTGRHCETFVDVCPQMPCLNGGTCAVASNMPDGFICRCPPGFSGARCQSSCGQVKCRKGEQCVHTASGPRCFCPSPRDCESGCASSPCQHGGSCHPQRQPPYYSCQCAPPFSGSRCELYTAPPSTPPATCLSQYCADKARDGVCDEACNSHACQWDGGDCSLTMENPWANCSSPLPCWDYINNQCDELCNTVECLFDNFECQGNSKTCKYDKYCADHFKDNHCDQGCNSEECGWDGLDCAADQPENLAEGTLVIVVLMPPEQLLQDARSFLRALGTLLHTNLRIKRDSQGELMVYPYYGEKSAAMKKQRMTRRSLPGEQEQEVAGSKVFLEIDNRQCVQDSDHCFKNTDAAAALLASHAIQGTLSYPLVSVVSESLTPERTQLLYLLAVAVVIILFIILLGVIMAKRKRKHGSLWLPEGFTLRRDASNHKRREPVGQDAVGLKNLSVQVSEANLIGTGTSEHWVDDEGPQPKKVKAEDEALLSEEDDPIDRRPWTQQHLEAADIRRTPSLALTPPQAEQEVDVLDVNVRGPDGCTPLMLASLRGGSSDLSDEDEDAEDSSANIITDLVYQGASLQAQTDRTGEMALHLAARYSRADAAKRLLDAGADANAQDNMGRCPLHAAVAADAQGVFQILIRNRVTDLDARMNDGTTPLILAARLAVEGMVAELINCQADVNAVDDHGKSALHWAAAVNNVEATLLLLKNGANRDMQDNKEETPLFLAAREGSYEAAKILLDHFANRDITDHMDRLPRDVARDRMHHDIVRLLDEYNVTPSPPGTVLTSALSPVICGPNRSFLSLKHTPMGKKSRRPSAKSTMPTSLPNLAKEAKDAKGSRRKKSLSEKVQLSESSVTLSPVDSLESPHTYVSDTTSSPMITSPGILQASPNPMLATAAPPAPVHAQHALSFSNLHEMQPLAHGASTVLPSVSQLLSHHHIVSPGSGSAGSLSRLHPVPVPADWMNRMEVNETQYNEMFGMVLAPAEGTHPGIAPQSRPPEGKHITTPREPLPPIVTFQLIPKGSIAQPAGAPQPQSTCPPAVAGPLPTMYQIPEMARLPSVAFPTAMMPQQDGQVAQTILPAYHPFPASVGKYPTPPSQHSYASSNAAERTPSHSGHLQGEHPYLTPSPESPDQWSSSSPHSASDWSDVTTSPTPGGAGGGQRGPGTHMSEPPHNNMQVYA
# [6] = molecular target: Pro-neuregulin-1, membrane-bound isoform (Homo sapiens) (UniProt Q02297); assay: NRG1 binders on small-molecule microarrays, primary screen, psychiatric disease protein project, biochemical, small-molecule microarray, fluorescence 635/667 (AID 1075); details: NRG1 binding, 635 nm fluorescence, higher = more signal;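 further: score combines 667 nm spot fluorescence with signal to noise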
# Sequence of Pro-neuregulin-1, membrane-bound isoform (Homo sapiens) (Q02297 whole entry, looked up, the tested form may be a part, canonical isoform): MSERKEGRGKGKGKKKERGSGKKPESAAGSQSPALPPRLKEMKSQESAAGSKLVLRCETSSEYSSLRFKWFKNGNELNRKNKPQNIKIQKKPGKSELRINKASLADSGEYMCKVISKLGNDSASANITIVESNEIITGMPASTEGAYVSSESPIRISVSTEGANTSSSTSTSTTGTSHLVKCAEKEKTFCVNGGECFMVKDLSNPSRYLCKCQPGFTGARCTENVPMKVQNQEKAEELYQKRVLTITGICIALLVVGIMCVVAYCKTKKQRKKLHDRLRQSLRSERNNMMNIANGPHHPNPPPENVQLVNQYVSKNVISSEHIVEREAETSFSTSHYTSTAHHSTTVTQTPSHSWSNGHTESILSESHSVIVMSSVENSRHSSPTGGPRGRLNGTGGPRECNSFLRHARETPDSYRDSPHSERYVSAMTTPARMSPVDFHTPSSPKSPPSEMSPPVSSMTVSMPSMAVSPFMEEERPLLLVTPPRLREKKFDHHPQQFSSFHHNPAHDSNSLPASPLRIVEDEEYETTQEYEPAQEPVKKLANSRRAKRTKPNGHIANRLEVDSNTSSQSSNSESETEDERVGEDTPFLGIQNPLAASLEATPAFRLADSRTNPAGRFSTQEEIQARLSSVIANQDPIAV
# [7] = system: Neuregulin-1 EGF-like domain; assay: binders of neuregulin-1 EGF-like domain, primary screen, biochemical, small-molecule microarray, 635 nm fluorescence (AID 1081); details: small-molecule microarray binding, higher = more signal;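 further: binding of the protein to compounds printed on small-molecule microarray slides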
# [8] = FRG1 promoter luciferase signal modulators, primary screen, FRG1 inhibition for FSHD, cell-based, C2C12 myotubes, firefly/Renilla luciferase, luminescence (AID 1084); details: higher = more signal, called active from +8 up or from −8 down
# [9] = binders of probe aFST on microarray, primary screen, stem cell growth factor project, biochemical, small-molecule microarray, fluorescence 635/667 (AID 1086); details: higher = more signal;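 further: score merges 667 nm fluorescence with signal-to-noise of each printed compound spot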
# [10] = binders of probe aHhip on microarray, primary screen, stem cell growth factor project, biochemical, small-molecule microarray, fluorescence 635/667 (AID 1087); details: higher = more signal;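 further: score merges spot fluorescence at 667nm with spot signal to noise ratio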
# [11] = system: PRMT1 (protein arginine N-methyltransferase 1); assay: PRMT1 binders on small-molecule microarrays, primary screen, biochemical, small-molecule microarray, 635 nm fluorescence (AID 1088); details: small-molecule microarray binding, higher = more signal;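 further: binding of Prmt1 protein to compounds spotted on small-molecule microarray slides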
# [12] = yeast growth modulation, basal conditions, primary screen, YJM789 clinical isolate, OD600, 24 h (AID 1089);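 further: growth of clinical yeast isolate S. cerevisiae YJM 789 seeded 1000 cells per well; test concentration not given here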; details: S. cerevisiae YJM789 growth, higher = more signal, called active from +8 up or from −8 down
# [13] = fission yeast growth modulation, primary screen, strain 972, OD600, 24 h, no modulator (AID 1090);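 further: basal condition with compound alone and no growth modifier present; test concentration not given here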; details: S. pombe 972 growth, higher = more signal, called active from +8 up or from −8 down
# [14] = S. cerevisiae growth modulation with rapamycin, primary screen, strain BY4716, OD600, 96 h (AID 1091); details: higher = more signal, called active from +8 up or from −8 down; further: test concentration not given here
# [15] = molecular target: Torsin-1A-interacting protein 2 (Homo sapiens) (UniProt Q8NFQ8); assay: LULL1 binders on small-molecule microarray, primary screen, cell lysate, human LULL1 lysate, 635/667 nm fluorescence (AID 1092); details: hLULL1 lysate binding, 635 nm fluorescence, higher = more signal;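 further: probe is lysate of COS7 cells overexpressing human LULL1; score merges per-feature 667 nm fluorescence with signal-to-noise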
# Sequence of Torsin-1A-interacting protein 2 (Homo sapiens) (Q8NFQ8 whole entry, looked up): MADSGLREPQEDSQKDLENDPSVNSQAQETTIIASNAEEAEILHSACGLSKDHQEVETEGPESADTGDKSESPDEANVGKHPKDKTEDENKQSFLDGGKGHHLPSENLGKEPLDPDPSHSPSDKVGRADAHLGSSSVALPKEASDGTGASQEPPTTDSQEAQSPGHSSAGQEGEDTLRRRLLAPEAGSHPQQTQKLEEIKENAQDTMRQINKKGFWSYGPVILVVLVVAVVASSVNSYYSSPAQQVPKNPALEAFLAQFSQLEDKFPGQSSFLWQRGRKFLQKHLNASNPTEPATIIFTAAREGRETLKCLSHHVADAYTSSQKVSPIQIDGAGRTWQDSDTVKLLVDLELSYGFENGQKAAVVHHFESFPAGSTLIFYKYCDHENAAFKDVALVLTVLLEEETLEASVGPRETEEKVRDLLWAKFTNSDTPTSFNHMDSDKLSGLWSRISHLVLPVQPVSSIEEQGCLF
# [16] = E. coli growth modulation, two-sided OD650, primary screen, E. coli filamentation project, strain DRC41, 24 h (AID 1093); details: OD650, 24 h, higher = more signal, called active from +8 up or from −8 down;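 further: MC1000 strain lacking acrAB efflux and sulA so SOS filamentation is blocked; test concentration not given here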
# [17] = small-molecule microarray binders of probe aLefty2, primary screen, biochemical, biotinylated probe, 635/667 nm fluorescence (AID 1094); details: higher = more signal;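 further: score merges spot fluorescence near 667 nm with spot signal-to-noise ratio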
# [18] = system: Noggin (protein binding on small-molecule microarray); assay: Noggin binders on small-molecule microarray, primary screen, biochemical, 635/667 nm fluorescence (AID 1095); details: 635 nm fluorescence, higher = more signal;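 further: score merges 667 nm feature fluorescence with signal to noise over triplicate slides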
# [19] = molecular target: Neurogenic locus notch homolog protein 3 (Homo sapiens) (UniProt Q9UM47); assay: NOTCH3 binders on small-molecule microarray, primary screen, biochemical, 635/667 nm fluorescence (AID 1096); details: NOTCH3 binding, 635 nm fluorescence, higher = more signal
# [20] = small-molecule microarray binders of probe aEGFR, primary screen, biochemical, biotinylated probe, 635/667 nm fluorescence (AID 1097); details: higher = more signal;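 further: probe is a biotinylated anti-EGFR antibody binding compounds printed on slides; score combines fluorescence near 667 nm and signal to noise of each spot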
Compound,composite z-score [1],composite z-score [2],composite z-score [3],composite z-score [4],composite z-score [5],composite z-score [6],composite z-score [7],z-score [8],composite z-score [9],composite z-score [10],composite z-score [11],z-score [12],z-score [13],z-score [14],composite z-score [15],z-score [16],composite z-score [17],composite z-score [18],composite z-score [19],composite z-score [20]
C=CCNC(=O)[C@H]1[C@@H]2C(=O)O[C@@H](c3ccccc3)[C@@H](c3ccccc3)N2[C@@H](c2ccccc2OCCO)[C@]12C(=O)N(C(=O)OCCOC)c1ccc(C#CCNC(N)=O)cc12,0.173,0.912,-0.0547,0.149,0.284,1.32,1.06,-1.53 (inactive),0.428,0.0623,1.55,0.602 (inactive),-0.26 (inactive),3.16 (inactive),2.39,2.35 (inactive),-0.108,0.878,1.15,-0.0389
C=CCC(OC(C)=O)[C@@H]1[C@@H](N(Cc2ccc(-c3ccccc3)cc2)C(=O)c2ccc(C)cc2)c2cc(OCCCO)ccc2N1C(=O)c1ccc(-c2ccccc2)cc1 (stereo not given in full),-0.0264,-0.192,-0.006,0.0126,-0.245,-0.0564,-0.538,-2.08 (inactive),0.186,-0.405,-0.173,-3.23 (inactive),-1.88 (inactive),-1.75 (inactive),0.554,0.65 (inactive),0.0026,-0.404,-0.532,0.039
O=C1O[C@@H](c2ccccc2)[C@@H](c2ccccc2)N2[C@@H](c3ccc(OCCO)cc3)[C@]3(C(=O)Nc4ccc(C#CCCO)cc43)[C@@H](C(=O)N3CCN(c4ncccn4)CC3)[C@H]12,-0.375,0.388,0.0364,0.617,0.731,1.2,1.2,0.126 (inactive),0.488,-0.171,1.54,0.772 (inactive),1.04 (inactive),3.71 (inactive),2.69,1.14 (inactive),-0.124,1.24,1.14,-0.0828
CO[C@@H]1COC(=O)[C@H](C)NC(=O)CC=C[C@@H](C)[C@H](OC)COC(=O)[C@H](C)NC(=O)CC=C[C@H]1C,-0.348,0.395,-0.112,0.269,0.208,-0.0025,0.0912,0.0543 (inactive),0.0054,-0.146,0.0529,0.611 (inactive),-0.76 (inactive),0.0943 (inactive),-0.391,0.485 (inactive),-0.137,0.705,0.546,-0.121
O=C(O)[C@@H]1Cc2c([nH]c3ccccc23)[C@@H](c2ccccc2)N1,-0.675,-0.15,-0.109,0.35,0.464,0.144,0.125,-0.608 (inactive),0.084,-0.0522,-0.645,-0.0524 (inactive),-0.474 (inactive),-0.731 (inactive),0.249,0.294 (inactive),-0.106,0.483,0.46,-0.046
COC(=O)[C@@]1(Cc2ccccc2N=[N+]=[N-])N=C(c2ccc(OCCCO)cc2)O[C@H]1c1ccccc1CN=[N+]=[N-],0.413,0.378,-0.0899,-0.136,0.0109,1.12,1.29,-1.38 (inactive),0.69,0.0053,1.41,0.653 (inactive),-1.3 (inactive),28.5 (active),2.6,0.255 (inactive),0.0641,0.836,0.041,-0.114
CN1C(=O)C2C=CC(C(O)C3CC=CCC3)N(Nc3ccccc3)C2C1=O (stereo not given),0.0125,1.54,0.0631,0.752,1.62,1.85,1.29,0.294 (inactive),0.733,0.382,1.47,0.373 (inactive),0.772 (inactive),0.726 (inactive),3.32,-0.623 (inactive),0.344,0.584,1.06,0.112
CCCC=C(CCC)[C@@H](NC(=O)c1ccc(C(F)(F)F)cc1)c1ccccc1,-0.0795,0.333,-0.0483,-0.195,0.237,-0.256,0.113,2.78 (inactive),0.587,-0.0296,0.626,0.562 (inactive),-0.502 (inactive),1.62 (inactive),2.03,-0.773 (inactive),-0.0038,-0.0491,0.417,-0.0565
COC(=O)[C@H]1[C@@H]2COc3ccccc3[C@H]2N[C@H]1C(=O)OC,-0.241,-0.0479,-0.139,0.255,0.419,0.281,0.428,0.44 (inactive),0.168,-0.189,0.213,-0.501 (inactive),-8.98 (active),0.265 (inactive),0.584,0.694 (inactive),0.0111,0.208,0.422,-0.152
C=C(C)[C@@H]1CC=C(C(O)C2C=CC3C(=O)NC(=O)C3N2Nc2ccccn2)CC1 (stereo not given in full),0.541,1.27,0.0127,1.07,1.61,1.36,1.35,1.65 (inactive),1.5,0.0524,1.55,0.0118 (inactive),0.514 (inactive),-0.285 (inactive),2.76,-0.953 (inactive),0.607,1.9,1.02,0.641
